# The supplement of paper PMC12282887
# ± gives the standard deviation of the averaged measurements.
# Experiments:
# Assay in all cases: promoter activity interaction Z-score (Lux/OD deviation from empty-vector control); higher = stronger promoter induction by the compound
# [1] = test system: E. coli BW25113 acrABp lux reporter
# How it was run: (§1)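 Reporter strains of E. coli BW25113 grew at 37°C in 40 µl LB Lennox in 384-well plates. Readings of OD600 and luminescence were taken every 30 min over 12 h, integrated over 0–8 h (wild type) or 1–9 h (deletion strains), and wells below 10% of the median growth value were excluded. Scores are Z-transformed residuals of growth-normalised luminescence from a fit against a control.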
# [2] = test system: E. coli BW25113 ompFp lux reporter
# How it was run: as §1
# [3] = test system: E. coli BW25113 robp lux reporter
# How it was run: as §1
# [4] = test system: E. coli BW25113 soxSp lux reporter
# How it was run: as §1
# [5] = test system: E. coli BW25113 tolCp lux reporter
# How it was run: as §1
# [6] = 13.3 µg/ml, genetic background: wild type
# [7] = 13.3 µg/ml, genetic background: ΔmarA
# [8] = 13.3 µg/ml, genetic background: Δrob
# [9] = 13.3 µg/ml, genetic background: ΔsoxS
# [10] = 26.6 µg/ml, genetic background: wild type
# [11] = 26.6 µg/ml, genetic background: ΔmarA
# [12] = 26.6 µg/ml, genetic background: Δrob
# [13] = 26.6 µg/ml, genetic background: ΔsoxS
# [14] = 53.2 µg/ml, genetic background: wild type
# [15] = 53.2 µg/ml, genetic background: ΔmarA
# [16] = 53.2 µg/ml, genetic background: Δrob
# [17] = 53.2 µg/ml, genetic background: ΔsoxS
# [18] = 106.3 µg/ml, genetic background: wild type
# [19] = 106.3 µg/ml, genetic background: ΔmarA
# [20] = 106.3 µg/ml, genetic background: Δrob
# [21] = 106.3 µg/ml, genetic background: ΔsoxS
smiles,measurement,setting,value
NCCc1c[nH]c2ccc(O)cc12 [Serotonine],promoter activity interaction Z-score,[1]; [6],-0.00265 ± 0.11
same,promoter activity interaction Z-score,[1]; [7],-0.788 ± 0.29
same,promoter activity interaction Z-score,[1]; [8],-0.254 ± 0.091
same,promoter activity interaction Z-score,[1]; [9],-0.249 ± 0.17
same,promoter activity interaction Z-score,[1]; [10],0.0217 ± 0.063
same,promoter activity interaction Z-score,[1]; [11],-0.85 ± 0.58
same,promoter activity interaction Z-score,[1]; [12],-0.276 ± 0.24
same,promoter activity interaction Z-score,[1]; [13],-0.0282 ± 0.36
same,promoter activity interaction Z-score,[1]; [14],-0.325 ± 0.06
same,promoter activity interaction Z-score,[1]; [15],-0.49 ± 0.22
same,promoter activity interaction Z-score,[1]; [16],-0.415 ± 0.17
same,promoter activity interaction Z-score,[1]; [17],-0.545 ± 0.3
same,promoter activity interaction Z-score,[1]; [18],0.00625 ± 0.31
same,promoter activity interaction Z-score,[1]; [19],-0.338 ± 0.23
same,promoter activity interaction Z-score,[1]; [20],-0.109 ± 0.092
same,promoter activity interaction Z-score,[1]; [21],-0.397 ± 0.11
same,promoter activity interaction Z-score,[2]; [6],-0.556 ± 0.15
same,promoter activity interaction Z-score,[2]; [7],-0.881 ± 0.092
same,promoter activity interaction Z-score,[2]; [8],-0.716 ± 0.021
same,promoter activity interaction Z-score,[2]; [9],-0.309 ± 0.16
same,promoter activity interaction Z-score,[2]; [10],-0.212 ± 0.059
same,promoter activity interaction Z-score,[2]; [11],-0.69 ± 0.35
same,promoter activity interaction Z-score,[2]; [12],-1.16 ± 0.13
same,promoter activity interaction Z-score,[2]; [13],-0.158 ± 0.048
same,promoter activity interaction Z-score,[2]; [14],-0.996 ± 0.15
same,promoter activity interaction Z-score,[2]; [15],-0.794 ± 0.068
same,promoter activity interaction Z-score,[2]; [16],-0.999 ± 0.19
same,promoter activity interaction Z-score,[2]; [17],-0.802 ± 0.085
same,promoter activity interaction Z-score,[2]; [18],-0.733 ± 0.22
same,promoter activity interaction Z-score,[2]; [19],-0.818 ± 0.24
same,promoter activity interaction Z-score,[2]; [20],-0.632 ± 0.014
same,promoter activity interaction Z-score,[2]; [21],-0.689 ± 0.16
same,promoter activity interaction Z-score,[3]; [6],-0.357 ± 0.24
same,promoter activity interaction Z-score,[3]; [7],-0.786 ± 0.2
same,promoter activity interaction Z-score,[3]; [8],-0.355 ± 0.17
same,promoter activity interaction Z-score,[3]; [9],0.188 ± 0.045
same,promoter activity interaction Z-score,[3]; [10],0.207 ± 0.12
same,promoter activity interaction Z-score,[3]; [11],-0.465 ± 0.14
same,promoter activity interaction Z-score,[3]; [12],-0.388 ± 0.26
same,promoter activity interaction Z-score,[3]; [13],0.275 ± 0.77
same,promoter activity interaction Z-score,[3]; [14],-0.669 ± 0.27
same,promoter activity interaction Z-score,[3]; [15],-0.144 ± 0.64
same,promoter activity interaction Z-score,[3]; [16],-0.179 ± 0.34
same,promoter activity interaction Z-score,[3]; [17],-0.554 ± 0.4
same,promoter activity interaction Z-score,[3]; [18],0.176 ± 0.072
same,promoter activity interaction Z-score,[3]; [19],0.574 ± 0.46
same,promoter activity interaction Z-score,[3]; [20],0.0481 ± 0.46
same,promoter activity interaction Z-score,[3]; [21],-0.714 ± 0.32
same,promoter activity interaction Z-score,[4]; [6],-0.18 ± 0.0085
same,promoter activity interaction Z-score,[4]; [7],-0.19 ± 0.0051
same,promoter activity interaction Z-score,[4]; [8],-0.045 ± 0.2
same,promoter activity interaction Z-score,[4]; [9],-0.24 ± 0.11
same,promoter activity interaction Z-score,[4]; [10],-0.101 ± 0.061
same,promoter activity interaction Z-score,[4]; [11],-0.181 ± 0.093
same,promoter activity interaction Z-score,[4]; [12],-0.254 ± 0.35
same,promoter activity interaction Z-score,[4]; [13],-0.331 ± 0.17
same,promoter activity interaction Z-score,[4]; [14],-0.456 ± 0.097
same,promoter activity interaction Z-score,[4]; [15],-0.276 ± 0.14
same,promoter activity interaction Z-score,[4]; [16],-0.264 ± 0.11
same,promoter activity interaction Z-score,[4]; [17],-0.531 ± 0.027
same,promoter activity interaction Z-score,[4]; [18],-0.199 ± 0.16
same,promoter activity interaction Z-score,[4]; [19],-0.243 ± 0.18
same,promoter activity interaction Z-score,[4]; [20],-0.285 ± 0.11
same,promoter activity interaction Z-score,[4]; [21],-0.676 ± 0.071
same,promoter activity interaction Z-score,[5]; [6],-0.64 ± 0.46
same,promoter activity interaction Z-score,[5]; [7],-0.135 ± 0.24
same,promoter activity interaction Z-score,[5]; [8],0.259 ± 1.6
same,promoter activity interaction Z-score,[5]; [9],-0.321 ± 0.043
same,promoter activity interaction Z-score,[5]; [10],0.564 ± 0.026
same,promoter activity interaction Z-score,[5]; [11],-0.00904 ± 0.37
same,promoter activity interaction Z-score,[5]; [12],-0.3 ± 0.55
same,promoter activity interaction Z-score,[5]; [13],0.737 ± 0.3
same,promoter activity interaction Z-score,[5]; [14],-0.749 ± 0.61
same,promoter activity interaction Z-score,[5]; [15],-0.0593 ± 0.84
same,promoter activity interaction Z-score,[5]; [16],-0.236 ± 1.2
same,promoter activity interaction Z-score,[5]; [17],-0.229 ± 1.1
same,promoter activity interaction Z-score,[5]; [18],-0.235 ± 0.56
same,promoter activity interaction Z-score,[5]; [19],0.575 ± 0.063
same,promoter activity interaction Z-score,[5]; [20],-0.637 ± 0.9
same,promoter activity interaction Z-score,[5]; [21],-0.781 ± 0.14
